Hits are enriched below; roughly 2.5% of the tested compounds scored in any of these assays.
Cruzain Triton: qHTS Assay for Promiscuous and Specific Inhibitors of Cruzain (with detergent). Cruzipain (Trypanosoma cruzi), P25779. purified cruzain, Z-FR-AMC fluorescence, 0.01% Triton. Potency, µM, inactives show max response, negative = inhibition, hits mostly inhibitors. 200,000 compounds, 0.43% hits. AID 1478, 2009;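 further: plate controls were neutral wells for no effect and buffer without enzyme for full effect; nearly all actives have a fitted effect of over 40% in size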
Target sequence (P25779 123-467 limits assumed): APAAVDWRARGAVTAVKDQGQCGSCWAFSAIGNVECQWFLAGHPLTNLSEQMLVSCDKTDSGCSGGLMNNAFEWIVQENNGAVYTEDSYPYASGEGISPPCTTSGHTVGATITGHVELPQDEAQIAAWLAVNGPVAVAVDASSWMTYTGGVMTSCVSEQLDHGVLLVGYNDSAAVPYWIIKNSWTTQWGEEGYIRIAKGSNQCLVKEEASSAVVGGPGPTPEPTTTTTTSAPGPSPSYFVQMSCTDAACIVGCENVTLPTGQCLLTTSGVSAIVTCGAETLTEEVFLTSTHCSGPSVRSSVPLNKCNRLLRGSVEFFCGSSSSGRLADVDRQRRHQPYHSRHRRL
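Cruzain (1.5 nM) preincubated 15 min at RT with compound in 100 mM sodium acetate pH 5.5, 5 mM DTT, 0.01% Triton X-100. Reaction started with 2 uM Z-FR-AMC; AMC fluorescence (ex 360/em 450 nm) change over 60 s gave rate.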
Cruzain inh noDet: qHTS Assay for Promiscuous and Specific Inhibitors of Cruzain (without detergent); Cruzipain (Trypanosoma cruzi), P25779; purified cruzain, Z-FR-AMC fluorescence, no detergent; Potency, µM, without a hit: max response, negative = inhibition, usual class: inhibitors; 200,000 compounds, 2.3% hits;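 further: plate controls were enzyme without inhibitor for no effect and buffer without enzyme for full effect; nearly all actives have a fitted effect of over 40% in size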
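Detergent-free condition (0.00005% Triton X-100) in acetate buffer pH 5.5 with DTT. 1.5 nM enzyme and compound were pre-mixed 15 min, then 2 uM Z-FR-AMC substrate added; reaction progress from fluorescence change between first and third reads (60 s).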
An asterisk follows results filed as active; ? = inconclusive; ! = not active in a repeat. The call rests on the fitted dose curve; in most records, active means well fitted curve in the direction sought with a large enough effect; inconclusive means small, poorly fitted or top-dose-only effect, or another doubt; inactive means no such curve, though single readings can be large; an effect the other way counts as inactive or inconclusive. Potency means the concentration at half of the fitted maximal effect.

SMILES	Cruzain Triton	Cruzain inh noDet
Fc1ccc(-c2csc(-c3nc(-c4ccc(Br)s4)cs3)n2)cc1	-0.4%	8.0%
CCOC(=O)c1c(-c2ccccc2)oc2ccc(NS(=O)(=O)c3cc(C)c(C)cc3C)cc12	-2.8%	7.94µM*
Nc1ncnc2nc(-c3ccc(N4CCOCC4)nc3)cc(-c3cccc(Br)c3)c12	-9.4%	11.2%
O=C(c1cccc(F)c1)N1CCC2(CC1)CCN(c1ncccn1)CC2	-1.2%	14.0%
N#CC1=C(N)N2C(=C(C#N)C1c1ccccc1)Sc1ccccc12 (configuration not stated)	-2.4%	12.6µM*
O=C(/C=C/c1ccc(O)cc1)c1ccc(NC2=C(N3CCCCC3)C(=O)c3ccccc3C2=O)cc1	-5.9%	12.6µM*
COc1ccc(C(=O)Nc2ccc(C(=O)OCC(=O)c3cccc4ccccc34)cc2)cc1	-0.3%	1.58µM*
COc1ccccc1Nc1sc(C(=O)c2ccc3c(c2)OCO3)c(N)c1S(=O)(=O)c1ccccc1	-3.5%	7.94µM*
O=C(Nc1ccc(C(F)(F)F)cc1)C1CCC(CNS(=O)(=O)c2cccc3nsnc23)CC1 (configuration not stated)	1.9%	-3.7%
Cc1c(Cc2ccccc2)sc(NC(=O)/C=C/c2cccc3ccccc23)c1C(N)=O	-5.0%	5.01µM*
CNc1cc(-c2ccccc2C(F)(F)F)ncn1	0.4%	14.7%
CN(C)c1ccc(CNc2nc(-c3ccco3)nn2C(=O)c2cccc([N+](=O)[O-])c2)cc1	-3.7%	-4.7%
CCOc1ccc(NC(=O)Cn2cc(C(=O)c3ccc(CC)cc3)c(=O)c3cc4c(cc32)OCO4)cc1	-2.3%	-3.4%
CCOC(=O)Cn1c(=O)n(CC2CCCO2)c2nc(-c3ccccc3Cl)nc(C(N)=O)c21 (configuration not stated)	-0.8%	3.3%
CC(=O)Nc1ccc(Cl)c(C(N)=O)c1	-1.2%	4.9%
CCOC(=O)c1c(C)oc2nc(C)nc(NCC3CCN(Cc4ccc(C)cc4)CC3)c12	-0.2%	-4.1%
Cc1ccc(NC(=O)C2CCN(S(=O)(=O)c3c(C)noc3/C=C/c3cccs3)CC2)cc1F	-1.7%	?
Cc1ccc(C)c(CN2C(=O)C3CCCN3c3ccc(C#N)cc32)c1 (configuration not stated)	-5.4%	15.8µM*
CCc1ccc(NC(=O)N(Cc2cn(CC)c3ccccc23)C2CCCCC2)cc1	-3.1%	?
CCc1ccccc1NC(=O)Cn1nnc(C(=O)NCc2cccc(OC)c2)c1N	-0.8%	-20.7%
COc1ccccc1CNC(=O)c1cc2c(s1)-c1ccc(Cl)cc1SC2	-4.9%	-11.7%
CCOC(=O)Cc1csc(NC(=O)COc2ccc(N(C)S(=O)(=O)c3ccc(C)cc3)cc2)n1	-5.4%	-7.0%
COc1ccc(-c2[nH]n(-c3ccc([N+](=O)[O-])cc3)c(=O)c2C=NCc2ccncc2)cc1	-3.6%	?
CCOC(=O)/C(C#N)=N/Nc1ccc(S(=O)(=O)N2CCc3ccccc32)cc1	-6.7%	25.1µM*
CCOc1ccc2nc(NC(=S)NCc3ccccc3)sc2c1	-3.3%	25.1µM*
SMILES	Cruzain Triton	Cruzain inh noDet
CCNc1ncc2nc(C)c(=O)n(Cc3cccs3)c2n1	-3.9%	-4.0%
Cc1ccc2nc3c(cc(C#N)c(=O)n3-c3nnc(SCc4ccc(F)cc4)s3)c(=O)n2c1	1.4%	0.3%
COc1cc(/C=N/NC(=O)COc2ccccc2C)ccc1OC(=O)c1cccs1	0.3%	-12.6%
O=C(O)c1ccc(N2C(=O)CC(SC(=Nc3ccccc3)Nc3ccccc3)C2=O)cc1 (configuration not stated)	-2.3%	-2.3%
Cc1ccc2nc(NC(=O)c3ccc(S(=O)(=O)N4CCCc5ccccc54)cc3)sc2c1	1.4%	6.31µM*!
COC(=O)c1ccc(Cl)c(-c2ccc(/C=N/NC(=O)Nc3ccccc3)o2)c1	-6.7%	?
CN(c1ccccc1)S(=O)(=O)c1ccc(NC(=S)NC(=O)c2ccccc2)cc1	1.8%	?
CCOC(=O)C1=C(Cc2ccc(Cl)cc2)C(=O)c2ccccc2C1=O	-7.3%	15.8µM*
CN1CCN(c2ccc(NC(=O)CSc3ccccc3)cc2F)CC1	-1.2%	-1.0%
O=C(CCSCc1cnn(-c2ccccc2)c1-n1cccc1)NCc1ccc(Cl)cc1	-4.7%	5.7%
CC(=O)Oc1ccc(/C=C/C(=O)CC2OC(Oc3cc(OC(C)=O)c4c(c3)O[C@@H](c3ccc(OC(C)=O)cc3)CC4=O)C(OC(C)=O)C(OC(C)=O)C2OC(C)=O)cc1 (some centres not stated)	-0.1%	-3.3%
Cc1ccccc1-c1nccc(-n2ccnc2)n1	3.5%	2.0%
COc1ccc(C2c3c(-c4ccccc4O)n[nH]c3C(=O)N2CCc2ccccc2)cc1 (configuration not stated)	-10.1%	31.6µM*
CC(C)c1ccc(C2c3c(-c4ccccc4O)n[nH]c3C(=O)N2CCc2ccccc2)cc1 (configuration not stated)	-3.8%	20µM*
COc1ccccc1NS(=O)(=O)c1cccc(C(=O)N/N=C/c2cn(-c3ccccc3)nc2-c2ccccc2)c1	-5.1%	12.6µM*
O=C(O)C=Cc1ccc(Cn2ccnc2)cc1	3.0%	2.5%
Cc1cccc(Oc2sc(C(=O)c3ccccc3)c(N)c2C#N)c1C	-6.1%	?
CCN(CC)C(=O)C(C)N(C#N)c1nc(SC)nc(N(C)C)n1 (configuration not stated)	0.0%	3.1%
CC1=C(C(=O)Nc2ccccc2)C(c2ccco2)C(C#N)=C(SCC(=O)OC(C)C)N1 (configuration not stated)	-8.9%	-8.6%
CCN1CCN(CCCNC(=O)c2cc3c(s2)-c2c(C)cccc2OC3)CC1	-26.9%	?
Cc1n[nH]c(=S)n1/N=C/c1ccc(OCc2ccc(Cl)cc2Cl)cc1	-2.4%	-14.1%
CCOC(=O)c1sc(NC(=O)C(CC)OC(=O)C(CC(C)C)NC(=O)c2ccccc2)nc1C (configuration not stated)	10µM*	-6.9%
CCCOc1ccc(-c2nnn(CC(=O)c3c[nH]c4ccccc34)n2)cc1	1.9%	7.94µM*
CN(c1ccccc1)S(=O)(=O)c1ccc(NC(=O)c2cc(=O)c3ccccc3o2)cc1	1.5%	-5.1%
CCOC(=O)c1c(NC(=O)c2cc(-c3ccc(Cl)s3)nc3ccccc23)sc(C(N)=O)c1C	0.7%	-6.7%
SMILES	Cruzain Triton	Cruzain inh noDet
Cc1ccc(C(=O)N/N=C/c2cc(C)n(-c3ccc(Br)cc3)c2C)cc1[N+](=O)[O-]	1.8%	20µM*
NCCCCN	3.7%	-5.2%
COc1ccccc1[C@H]1C(c2ccccc2)=NN(c2ccccc2)[C@@H]1CO	-26.2%	?
C=CCn1c(=O)c2ccccc2n2c(SCC(=O)c3ccccc3)nnc12	-1.1%	15.8µM*
O=C(CSC(=S)N1CCCCC1)Nc1nc(-c2ccccc2)c(-c2ccccc2)o1	0.6%	?
O=C(Nc1ccc(Br)cc1)c1ccc(N2C(=O)C3CC=C(Cl)CC3C2=O)cc1 (configuration not stated)	-3.7%	20µM*
CCCc1cc(C(=O)Nc2sc(C)c(C)c2C(=O)OCC)no1	-2.7%	20µM*
CCc1cc2c(cc3c(=O)n(CC(=O)NCc4cc(Br)ccc4OC)ncn32)s1	5.4%	23.9%
CC(=O)N1CC[n+]2c(-c3ccc(Cl)cc3)csc21	?	-15.9%
CC1=Nn2c(nnc2-c2cc(-c3ccccc3)n[nH]2)SC1	-0.5%	6.1%
NCC1O[C@@H](O[C@@H]2C(O)[C@H](O[C@H]3OC(CO)C(O)C(N)C3O)[C@@H](N)C[C@H]2N)C(N)C(O)C1O (some centres not stated)	2.8%	1.4%
Cc1cc(C)c2c(-c3ccc(-c4ccc(C(F)(F)F)cc4)cc3)cc(=O)oc2c1	5.5%	25.1µM*
COCCn1c(C)cc(O)c(C(c2ccc(C)cc2)N2CCCCC2)c1=O (configuration not stated)	-0.2%	?
CCCOc1ccc(C(=O)N(Cc2cccs2)C2CCS(=O)(=O)C2)cc1 (configuration not stated)	-1.5%	1.9%
